# Laboratory results from PubChem BioAssay.
# The source made the active and inactive calls.
# Tests used:
# [1] = small molecules captured by biotinylated probe aFSTL3 – biochemical, small-molecule microarray, fluorescence 635/667, stem cell growth factor project, primary screen (AID 1064); conditions: higher = more signal;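 further: measures binding of the biotinylated anti-FSTL3 antibody to printed compounds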
# [2] = binders from COS7 lysate, DM2A8 probe, primary screen, torsin A project, cell lysate, small-molecule microarray, fluorescence 635/667 (AID 1065); conditions: higher = more signal, COS7 lysate expressing mutant human TOR1A
# [3] = small molecules captured by biotinylated probe aFGF2 – biochemical, small-molecule microarray, fluorescence 635/667, stem cell growth factor project, primary screen (AID 1067); conditions: higher = more signal;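 further: measures binding of biotinylated aFGF2 protein to printed compounds on slides; z-score merges feature fluorescence and signal-to-noise across triplicate slides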
# [4] = small molecules captured by biotinylated probe aFGF10 – biochemical, small-molecule microarray, fluorescence 635/667, stem cell growth factor project, primary screen (AID 1071); conditions: higher = more signal;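 further: score merges 667 nm spot intensity and signal to noise from triplicate slides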
# [5] = biological target: Neurogenic locus notch homolog protein 2 (Homo sapiens) (UniProt Q04721); assay: small molecules binding Notch2 protein – biochemical, small-molecule microarray, 635 nm fluorescence, stem cell growth factors, primary screen (AID 1073); conditions: higher = more signal
# Chain of Neurogenic locus notch homolog protein 2 (Homo sapiens) (Q04721 whole entry, looked up, canonical isoform): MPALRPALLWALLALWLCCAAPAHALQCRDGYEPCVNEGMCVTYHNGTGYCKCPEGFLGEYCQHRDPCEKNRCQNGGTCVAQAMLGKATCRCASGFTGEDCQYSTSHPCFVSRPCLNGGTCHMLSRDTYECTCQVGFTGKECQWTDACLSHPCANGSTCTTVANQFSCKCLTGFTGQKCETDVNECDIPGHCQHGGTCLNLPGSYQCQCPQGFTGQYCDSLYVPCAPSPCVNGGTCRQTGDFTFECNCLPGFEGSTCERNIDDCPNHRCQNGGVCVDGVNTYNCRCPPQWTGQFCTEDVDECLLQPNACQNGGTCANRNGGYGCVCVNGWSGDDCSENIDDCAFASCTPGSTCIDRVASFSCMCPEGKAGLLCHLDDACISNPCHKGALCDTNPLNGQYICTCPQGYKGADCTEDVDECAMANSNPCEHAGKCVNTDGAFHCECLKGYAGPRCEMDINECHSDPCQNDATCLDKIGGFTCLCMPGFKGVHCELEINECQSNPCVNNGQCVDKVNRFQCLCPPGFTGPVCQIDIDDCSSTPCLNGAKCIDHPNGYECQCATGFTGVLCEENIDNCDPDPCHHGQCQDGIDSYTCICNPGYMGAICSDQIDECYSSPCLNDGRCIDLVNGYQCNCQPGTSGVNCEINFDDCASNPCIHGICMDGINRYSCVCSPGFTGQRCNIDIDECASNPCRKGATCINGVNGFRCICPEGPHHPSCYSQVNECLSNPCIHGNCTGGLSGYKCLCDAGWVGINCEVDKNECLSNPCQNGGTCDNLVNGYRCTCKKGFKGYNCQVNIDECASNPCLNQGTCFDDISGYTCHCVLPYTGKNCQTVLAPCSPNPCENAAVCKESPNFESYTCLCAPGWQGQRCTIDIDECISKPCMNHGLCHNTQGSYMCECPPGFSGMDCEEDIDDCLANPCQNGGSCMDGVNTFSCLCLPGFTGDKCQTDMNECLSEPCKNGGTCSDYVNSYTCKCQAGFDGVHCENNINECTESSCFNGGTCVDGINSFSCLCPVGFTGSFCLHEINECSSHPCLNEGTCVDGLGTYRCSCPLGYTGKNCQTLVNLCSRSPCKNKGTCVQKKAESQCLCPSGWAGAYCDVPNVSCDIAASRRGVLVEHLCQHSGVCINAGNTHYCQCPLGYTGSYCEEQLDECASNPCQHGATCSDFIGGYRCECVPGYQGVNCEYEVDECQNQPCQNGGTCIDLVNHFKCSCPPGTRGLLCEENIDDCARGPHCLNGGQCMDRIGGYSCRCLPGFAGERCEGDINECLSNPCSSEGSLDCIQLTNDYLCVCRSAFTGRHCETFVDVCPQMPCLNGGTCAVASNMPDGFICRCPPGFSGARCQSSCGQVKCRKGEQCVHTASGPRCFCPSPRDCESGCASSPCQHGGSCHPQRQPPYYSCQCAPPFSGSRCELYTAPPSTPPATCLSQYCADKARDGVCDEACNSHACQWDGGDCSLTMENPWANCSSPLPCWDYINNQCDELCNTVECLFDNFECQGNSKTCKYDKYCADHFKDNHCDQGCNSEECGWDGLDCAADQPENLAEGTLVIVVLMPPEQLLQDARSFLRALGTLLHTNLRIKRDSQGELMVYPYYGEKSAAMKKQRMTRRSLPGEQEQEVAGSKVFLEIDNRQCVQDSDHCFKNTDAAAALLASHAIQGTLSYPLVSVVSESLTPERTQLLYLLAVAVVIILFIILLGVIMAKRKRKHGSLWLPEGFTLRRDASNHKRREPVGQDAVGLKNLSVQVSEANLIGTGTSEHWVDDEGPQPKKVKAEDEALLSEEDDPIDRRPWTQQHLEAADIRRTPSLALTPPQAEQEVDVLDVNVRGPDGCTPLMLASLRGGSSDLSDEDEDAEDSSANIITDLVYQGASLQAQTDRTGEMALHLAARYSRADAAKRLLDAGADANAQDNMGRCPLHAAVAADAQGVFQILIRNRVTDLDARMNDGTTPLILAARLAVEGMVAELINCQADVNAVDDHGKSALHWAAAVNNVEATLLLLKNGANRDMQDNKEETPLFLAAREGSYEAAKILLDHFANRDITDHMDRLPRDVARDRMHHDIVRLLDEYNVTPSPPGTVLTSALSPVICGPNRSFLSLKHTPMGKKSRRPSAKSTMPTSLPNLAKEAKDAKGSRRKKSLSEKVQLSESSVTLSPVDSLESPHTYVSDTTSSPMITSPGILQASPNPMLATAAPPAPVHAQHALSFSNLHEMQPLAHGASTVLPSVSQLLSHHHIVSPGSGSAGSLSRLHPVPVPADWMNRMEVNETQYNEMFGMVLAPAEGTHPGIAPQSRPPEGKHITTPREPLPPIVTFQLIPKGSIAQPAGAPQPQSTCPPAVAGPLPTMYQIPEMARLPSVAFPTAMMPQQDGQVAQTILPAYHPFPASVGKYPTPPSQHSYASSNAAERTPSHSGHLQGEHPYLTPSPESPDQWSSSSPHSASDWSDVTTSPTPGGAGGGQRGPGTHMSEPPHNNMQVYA
# [6] = biological target: Pro-neuregulin-1, membrane-bound isoform (Homo sapiens) (UniProt Q02297); assay: small molecules binding neuregulin-1 protein – biochemical, small-molecule microarray, fluorescence 635/667, psychiatric disease protein project, primary screen (AID 1075); conditions: NRG1 binding, 635 nm fluorescence, higher = more signal;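 further: score combines 667 nm spot fluorescence with signal to noise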
# Chain of Pro-neuregulin-1, membrane-bound isoform (Homo sapiens) (Q02297 whole entry, looked up, the tested form may be a part, canonical isoform): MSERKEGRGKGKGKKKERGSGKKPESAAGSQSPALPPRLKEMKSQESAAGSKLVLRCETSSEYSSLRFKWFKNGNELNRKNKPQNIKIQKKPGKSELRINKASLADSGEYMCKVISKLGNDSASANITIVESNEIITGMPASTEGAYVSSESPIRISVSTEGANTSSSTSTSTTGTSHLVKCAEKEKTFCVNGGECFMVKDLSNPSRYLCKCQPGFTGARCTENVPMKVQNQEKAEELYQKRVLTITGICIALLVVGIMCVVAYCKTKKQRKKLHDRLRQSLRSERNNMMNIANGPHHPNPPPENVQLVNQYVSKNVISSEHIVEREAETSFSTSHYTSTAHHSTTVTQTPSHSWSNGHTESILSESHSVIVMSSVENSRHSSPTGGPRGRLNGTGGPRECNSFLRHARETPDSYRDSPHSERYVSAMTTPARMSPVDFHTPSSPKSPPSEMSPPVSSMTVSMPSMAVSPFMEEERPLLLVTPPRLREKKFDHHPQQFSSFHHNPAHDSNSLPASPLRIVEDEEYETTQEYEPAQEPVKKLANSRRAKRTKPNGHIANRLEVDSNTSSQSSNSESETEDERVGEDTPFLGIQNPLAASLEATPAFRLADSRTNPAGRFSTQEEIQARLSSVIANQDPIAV
# [7] = system: Neuregulin-1 EGF-like domain; assay: small molecules binding NRG1 EGF domain – biochemical, small-molecule microarray, 635 nm fluorescence, primary screen (AID 1081); conditions: higher = more signal;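 further: binding of the protein to compounds printed on small-molecule microarray slides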
# [8] = FRG1 expression reporter modulators in myotubes – cell-based, C2C12 myotubes, firefly/Renilla luciferase, luminescence, FRG1 inhibition for FSHD, primary screen (AID 1084); conditions: FRG1 promoter luciferase, higher = more signal, called active from +8 up or from −8 down
# [9] = small molecules captured by biotinylated probe aFST – biochemical, small-molecule microarray, fluorescence 635/667, stem cell growth factor project, primary screen (AID 1086); conditions: higher = more signal;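 further: score merges 667 nm fluorescence with signal-to-noise of each printed compound spot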
# [10] = binders of probe aHhip on microarray, primary screen, stem cell growth factor project, biochemical, small-molecule microarray, fluorescence 635/667 (AID 1087); conditions: higher = more signal;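 further: score merges spot fluorescence at 667nm with spot signal to noise ratio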
# [11] = system: PRMT1 (protein arginine N-methyltransferase 1); assay: small molecules binding arginine methyltransferase PRMT1 – biochemical, small-molecule microarray, 635 nm fluorescence, primary screen (AID 1088); conditions: higher = more signal;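 further: binding of Prmt1 protein to compounds spotted on small-molecule microarray slides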
# [12] = growth effects on S. cerevisiae YJM789 – YJM789 clinical isolate, OD600, 24 h, basal, primary screen (AID 1089); conditions: higher = more signal, called active from +8 up or from −8 down;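 further: growth of clinical yeast isolate S. cerevisiae YJM 789 seeded 1000 cells per well; test concentration not given here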
# [13] = S. pombe growth modifiers, basal conditions – strain 972, OD600, 24 h, no modulator, primary screen (AID 1090);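 further: basal condition with compound alone and no growth modifier present; test concentration not given here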; conditions: S. pombe 972 growth, higher = more signal, called active from +8 up or from −8 down
# [14] = budding yeast growth modifiers under rapamycin – strain BY4716, OD600, 96 h, primary screen (AID 1091); further: test concentration not given here; conditions: S. cerevisiae BY4716 + rapamycin, higher = more signal, called active from +8 up or from −8 down
# [15] = biological target: Torsin-1A-interacting protein 2 (Homo sapiens) (UniProt Q8NFQ8); assay: small molecules binding lysate-expressed LULL1 – cell lysate, human LULL1 lysate, 635/667 nm fluorescence, primary screen (AID 1092); conditions: small-molecule microarray, hLULL1 lysate binding, 635 nm fluorescence; higher = more signal;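 further: probe is lysate of COS7 cells overexpressing human LULL1; score merges per-feature 667 nm fluorescence with signal-to-noise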
# Chain of Torsin-1A-interacting protein 2 (Homo sapiens) (Q8NFQ8 whole entry, looked up): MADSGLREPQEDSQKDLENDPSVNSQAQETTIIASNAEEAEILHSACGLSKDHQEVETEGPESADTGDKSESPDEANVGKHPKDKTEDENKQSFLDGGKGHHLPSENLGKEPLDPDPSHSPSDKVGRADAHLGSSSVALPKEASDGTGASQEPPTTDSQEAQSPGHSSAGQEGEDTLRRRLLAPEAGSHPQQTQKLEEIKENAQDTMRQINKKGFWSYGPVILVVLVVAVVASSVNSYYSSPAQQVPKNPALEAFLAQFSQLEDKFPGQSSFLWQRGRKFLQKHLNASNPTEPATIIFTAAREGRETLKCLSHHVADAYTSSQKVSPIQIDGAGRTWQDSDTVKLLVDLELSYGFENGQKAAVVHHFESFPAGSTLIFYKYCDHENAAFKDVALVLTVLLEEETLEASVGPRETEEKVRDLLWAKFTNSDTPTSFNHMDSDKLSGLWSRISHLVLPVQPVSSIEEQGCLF
# [16] = optical density change of DRC41 E. coli – strain DRC41, OD650, 24 h, E. coli filamentation project, primary screen (AID 1093);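 further: MC1000 strain lacking acrAB efflux and sulA so SOS filamentation is blocked; test concentration not given here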; conditions: E. coli DRC41 growth, higher = more signal, called active from +8 up or from −8 down
# [17] = probe aLefty2 binding to arrayed compounds – biochemical, biotinylated probe, 635/667 nm fluorescence, primary screen (AID 1094); conditions: small-molecule microarray, higher = more signal;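 further: score merges spot fluorescence near 667 nm with spot signal-to-noise ratio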
# [18] = system: Noggin (protein binding on small-molecule microarray); assay: small molecules binding Noggin protein – biochemical, 635/667 nm fluorescence, primary screen (AID 1095); conditions: 635 nm fluorescence, higher = more signal;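 further: score merges 667 nm feature fluorescence with signal to noise over triplicate slides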
# [19] = biological target: Neurogenic locus notch homolog protein 3 (Homo sapiens) (UniProt Q9UM47); assay: small molecules binding NOTCH3 protein – biochemical, 635/667 nm fluorescence, primary screen (AID 1096); conditions: small-molecule microarray, 635 nm fluorescence, higher = more signal
# [20] = probe aEGFR binding to arrayed compounds – biochemical, biotinylated probe, 635/667 nm fluorescence, primary screen (AID 1097); conditions: small-molecule microarray, higher = more signal;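 further: probe is a biotinylated anti-EGFR antibody binding compounds printed on slides; score combines fluorescence near 667 nm and signal to noise of each spot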
Compound,composite z-score [1],composite z-score [2],composite z-score [3],composite z-score [4],composite z-score [5],composite z-score [6],composite z-score [7],z-score [8],composite z-score [9],composite z-score [10],composite z-score [11],z-score [12],z-score [13],z-score [14],composite z-score [15],z-score [16],composite z-score [17],composite z-score [18],composite z-score [19],composite z-score [20]
CCOC(=O)CCN1C(=O)[C@H]2[C@H]3[C@H](O)[C@H](O)CC(=NOCc4ccccc4)[C@H]3CC[C@H]2C1=O,1.08,-0.164,-0.121,0.11,0.206,-0.188,-0.368,-0.0531 (inactive),0.494,-0.236,-0.112,0.819 (inactive),1.04 (inactive),0.492 (inactive),0.374,1.08 (inactive),0.58,-0.316,-0.665,0.276
C=CC[C@@H]1C=C[C@H](ON=C2[C@H]3CCn4c(=O)n(-c5ccccc5)c(=O)n4[C@H]3[C@H](O)[C@@H]3O[C@H]23)[C@@H](CO)O1,-0.356,0.189,-0.065,0.274,0.502,0.19,0.0586,-0.299 (inactive),0.0716,0.104,-0.41,0.552 (inactive),0.383 (inactive),1.04 (inactive),-0.114,0.607 (inactive),-0.257,0.308,-0.0701,0.0434
CCOC(=O)[C@H](Cc1ccccc1)NC(=O)CCC1CC(OC(=O)NCc2ccc3c(c2)OCO3)CC2(CCCC(COC(=O)NCCC(C)C)O2)O1 (stereo not given in full),-0.545,0.107,-0.0193,0.755,0.523,1.41,1.06,0.548 (inactive),0.169,0.268,1.54,0.648 (inactive),-0.29 (inactive),-0.2 (inactive),1.95,-0.167 (inactive),0.0224,0.614,0.671,-0.068
CCOC(=O)CCN1C(=O)[C@H]2[C@H]3[C@H](O)[C@H](O)CC(=NNC(=O)OCc4ccccc4)[C@@H]3CC[C@H]2C1=O,-0.326,0.695,-0.158,0.504,0.88,0.716,0.971,-0.518 (inactive),0.111,-0.189,1.05,-0.662 (inactive),0.279 (inactive),-0.598 (inactive),0.967,0.826 (inactive),-0.23,0.713,1.01,-0.0688
CCc1cc2c(nc1CC)CCN(CCC(C)=NOC[C@H]1O[C@H](c3ccccc3)C=C[C@@H]1Oc1ccc(OC)cc1)C2,0.0529,0.732,-0.178,-0.147,-0.391,0.121,0.734,1.39 (inactive),0.0567,0.12,0.841,-0.837 (inactive),-5.85 (inactive),-0.473 (inactive),0.825,-0.782 (inactive),-0.164,0.0346,0.215,-0.0549
CCOC(=O)C1=NO[C@]2(C=C(Br)C3(OCCCO3)[C@H]3O[C@H]32)C1,0.0733,2.19,-0.116,-0.229,-0.212,-0.722,-0.208,0.293 (inactive),-0.132,-0.0726,-0.365,-0.658 (inactive),-1.06 (inactive),-0.155 (inactive),0.141,0.874 (inactive),-0.244,-0.519,-0.862,0.0214
CO[C@H]1COC(=O)[C@@H](C)COC(=O)[C@H](COCc2ccccc2)NC(=O)CC=C[C@H]1C,-0.325,1.45,-0.156,-0.607,-1.58,-1.19,-1.43,-0.335 (inactive),0.1,-0.0672,0.409,0.0827 (inactive),-0.704 (inactive),0.007 (inactive),-1.28,0.456 (inactive),-0.128,0.98,-0.944,-0.196
CCOC(=O)[C@H](Cc1ccccc1)NC(=O)CCC1CC(OC(=O)NCc2cccc3ccccc23)CC2(CCCC(COC(=O)NCc3ccccc3)O2)O1 (stereo not given in full),-0.356,0.0841,-0.21,0.159,0.118,0.477,0.686,0.573 (inactive),0.0918,-0.303,1.04,-2.28 (inactive),-2.51 (inactive),-0.414 (inactive),0.728,-1.42 (inactive),-0.0931,0.547,0.955,-0.142
CSCC[C@@H]1NC(=O)CC=C[C@@H](C)COC(=O)[C@@H](C)COC1=O,-0.324,2.62,-0.144,-0.456,-0.239,-1.21,0.129,-0.371 (inactive),-0.485,-0.391,1.21,0.506 (inactive),-0.463 (inactive),-0.318 (inactive),0.0424,0.59 (inactive),-0.103,0.882,-0.142,-0.197
C#CCCCON=C1C[C@@H](O)[C@@H](O)[C@@H]2[C@@H]3C(=O)N(C(C)(C)C)C(=O)[C@@H]3CC[C@H]12,1.86,1.01,-0.0245,-0.104,0.162,-0.431,-0.58,-0.247 (inactive),0.774,-0.122,-0.872,-0.234 (inactive),-0.401 (inactive),-0.0894 (inactive),-0.0077,0.216 (inactive),0.599,-0.532,-0.326,0.113
COc1ccc(COC(=O)NN=C2C[C@@H](O)[C@@H](O)[C@@H]3[C@@H]4C(=O)N(C5CCCCC5)C(=O)[C@@H]4CC[C@H]23)cc1,1.21,0.588,-0.0784,-0.396,-0.961,-0.255,-0.194,0.248 (inactive),0.524,-0.409,-0.416,0.494 (inactive),0.586 (inactive),0.818 (inactive),0.271,-0.277 (inactive),0.432,-0.752,-1.19,-0.242
COC(=O)[C@H](C)NC(=O)CCC1CC(OC(=O)NCc2ccc3c(c2)OCO3)CC2(CCCC(COC(=O)NCc3cccc(C(F)(F)F)c3)O2)O1 (stereo not given in full),-0.0199,0.325,-0.1,0.688,0.679,0.151,0.795,-0.15 (inactive),0.307,1.19,1.42,-1.04 (inactive),0.0536 (inactive),0.253 (inactive),1.65,-0.15 (inactive),-0.0096,0.186,0.524,-0.0644
CCc1cc2c(nc1CC)CCN(CCC(C)=NO[C@H](C)c1cn([C@H](CO)Cc3ccccc3)nn1)C2,0.111,0.985,-0.0154,0.0116,-0.0913,0.107,0.595,0.834 (inactive),-0.129,-0.249,1.05,-0.563 (inactive),-0.484 (inactive),-0.112 (inactive),0.461,-0.0004 (inactive),0.0336,0.336,-0.171,-0.142
CO[C@@H]1COC(=O)[C@@H]2CCCN2C(=O)[C@@H](C)COC(=O)CC=C[C@H]1C,-0.776,0.313,-0.122,0.397,0.5,0.0187,1.02,0.719 (inactive),0.271,0.607,1.41,-0.414 (inactive),0.0992 (inactive),-1.14 (inactive),0.882,-0.152 (inactive),-0.0438,1.18,0.943,-0.0788
CC(C)CON=C1C[C@@H](O)[C@@H](O)[C@@H]2[C@@H]3C(=O)N(c4ccc(F)cc4F)C(=O)[C@@H]3CC[C@H]12,-0.337,1.29,-0.214,0.269,0.737,0.668,1.23,-0.858 (inactive),0.803,0.111,1.55,-0.254 (inactive),-0.59 (inactive),-0.337 (inactive),1.63,-0.385 (inactive),-0.304,0.409,1.08,-0.0512
C[C@@H](c1ccccc1)N1C(=O)[C@H]2[C@H]3[C@H](O)[C@H](O)CC(=NO[C@@H]4O[C@H](CO)[C@@H](O)[C@H](O)[C@H]4O)[C@@H]3CC[C@H]2C1=O,-0.395,0.764,-0.0428,0.306,0.641,-0.319,0.752,0.19 (inactive),0.205,-0.0618,0.0967,0.114 (inactive),0.149 (inactive),-0.967 (inactive),0.652,0.345 (inactive),-0.126,0.111,0.372,0.0271
CC(C)CCN1CCc2nc(COc3ccccc3)c3c(c2C1)CO[C@@H](C)C3,0.188,0.369,-0.0819,0.0995,-0.0065,0.385,0.135,0.0476 (inactive),0.138,0.0623,0.0135,0.377 (inactive),-0.438 (inactive),-0.531 (inactive),1.25,1.17 (inactive),0.111,-0.0126,-0.149,-0.123
C=COC[C@@H]1CN2[C@@H](CC[C@@H](C)[C@@H]2c2ccc(Br)cc2)C(=O)O1,-0.154,0.436,-0.158,-0.134,-0.898,-0.0605,0.673,0.151 (inactive),-0.171,0.643,0.217,-0.872 (inactive),-17.1 (active),-0.61 (inactive),0.0749,-0.756 (inactive),-0.0769,-0.0482,-0.906,-0.267
CCOC(=O)[C@H](CC(C)C)NC(=O)CCC1CC(OC(=O)NCCc2ccc(F)cc2)CC2(CCCC(COC(=O)NCCOc3ccccc3)O2)O1 (stereo not given in full),-0.715,-0.409,-0.0909,0.704,1.25,0.996,1.24,1.99 (inactive),0.283,-0.374,1.56,0.407 (inactive),0.374 (inactive),-0.445 (inactive),2.21,-0.552 (inactive),-0.0965,0.676,1.11,-0.0828
